# Laboratory results as given in PubChem BioAssay AID1159580 (chemical genetic matrix, 2015).
# The whole screen tested about 5,500 compounds, of which about 2,000 (36%) were called active. Another 18% or so got no clear call; they are omitted. The list shows a part of the results. Values without a mark were called inactive. No stated cut-off is given here; in the data, active means normalized growth mostly below about 0.91 (no sharp cut-off); inconclusive means no clear call, values can overlap the other calls; inactive means mostly above about 0.92.
# Assay: chemical genetic growth profiling, strain panel (AID 1159580);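 further: tested at 20 µM; growth read once vehicle control cultures reached saturation at 30 °C; 1 = growth at the plate median or of vehicle wells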
# Details: S. cerevisiae deletion strains, growth OD
smiles,measurement,setting,value
CN(C)CCOc1ccc(/C(=C(/CCCl)c2ccccc2)c2ccccc2)cc1,normalized growth,"locus YAL021C, strain ccr4, stronger effect = lower value",0.0628 (active)
same,normalized growth,"locus YAL026C, strain drs2, stronger effect = lower value",0.0599 (active)
same,normalized growth,"locus YAL030W, strain snc1, stronger effect = lower value",0.0605 (active)
same,normalized growth,"locus YBL061C, strain skt5, stronger effect = lower value",0.0647 (active)
same,normalized growth,"locus YBR009C, strain hhf1, stronger effect = lower value",0.0629 (active)
same,normalized growth,"locus YBR023C, strain chs3, stronger effect = lower value",0.0684 (active)
same,normalized growth,"locus YBR171W, strain sec66, stronger effect = lower value",0.1 (active)
same,normalized growth,"locus YBR231C, strain swc5, stronger effect = lower value",0.0672 (active)
same,normalized growth,"locus YBR279W, strain paf1, stronger effect = lower value",0.0678 (active)
same,normalized growth,"locus YCL011C, strain gbp2, stronger effect = lower value",0.0647 (active)
same,normalized growth,"locus YCL016C, strain dcc1, stronger effect = lower value",0.0711 (active)
same,normalized growth,"locus YCL061C, strain MRC1, stronger effect = lower value",0.107 (active)
same,normalized growth,"locus YCL069W, strain vba3, stronger effect = lower value",0.071 (active)
same,normalized growth,"locus YCR088W, strain abp1, stronger effect = lower value",0.0709 (active)
same,normalized growth,"locus YDL005C, strain med2, stronger effect = lower value",0.0725 (active)
same,normalized growth,"locus YDL040C, strain nat1, stronger effect = lower value",0.0985 (active)
same,normalized growth,"locus YDR001C, strain nth1, stronger effect = lower value",0.0873 (active)
same,normalized growth,"locus YDR069C, strain doa4, stronger effect = lower value",0.0653 (active)
same,normalized growth,"locus YDR137W, strain rgp1, stronger effect = lower value",0.0958 (active)
same,normalized growth,"locus YDR159W, strain sac3, stronger effect = lower value",0.0868 (active)
same,normalized growth,"locus YDR195W, strain ref2",0.126 (active)
same,normalized growth,"locus YDR297W, strain sur2, stronger effect = lower value",0.0624 (active)
same,normalized growth,"locus YDR334W, strain swr1, stronger effect = lower value",0.0691 (active)
same,normalized growth,"locus YDR335W, strain msn5, stronger effect = lower value",0.0647 (active)
same,normalized growth,"locus YDR392W, strain spt3, stronger effect = lower value",0.0935 (active)
same,normalized growth,"locus YEL003W, strain gim4, stronger effect = lower value",0.0736 (active)
same,normalized growth,"locus YEL037C, strain rad23, stronger effect = lower value",0.0691 (active)
same,normalized growth,"locus YEL061C, strain CIN8 (second series), stronger effect = lower value",0.0848 (active)
same,normalized growth,"locus YER015W, strain faa2, stronger effect = lower value",0.0621 (active)
same,normalized growth,"locus YER016W, strain bim1, stronger effect = lower value",0.0811 (active)
same,normalized growth,"locus YER111C, strain swi4, stronger effect = lower value",0.0861 (active)
same,normalized growth,"locus YER155C, strain BEM2 (second series), stronger effect = lower value",0.107 (active)
same,normalized growth,"locus YFR010W, strain ubp6, stronger effect = lower value",0.069 (active)
same,normalized growth,"locus YGL167C, strain pmr1, stronger effect = lower value",0.0724 (active)
same,normalized growth,"locus YGL173C, strain kem1, stronger effect = lower value",0.0697 (active)
same,normalized growth,"locus YGL227W, strain vid30, stronger effect = lower value",0.0851 (active)
same,normalized growth,"locus YGL240W, strain doc1, stronger effect = lower value",0.0984 (active)
same,normalized growth,"locus YGL253W, strain hxk2, stronger effect = lower value",0.0578 (active)
same,normalized growth,"locus YHR013C, strain ard1, stronger effect = lower value",0.111 (active)
same,normalized growth,"locus YHR027C, strain rpn1, stronger effect = lower value",0.063 (active)
same,normalized growth,"locus YHR030C, strain SLT2, stronger effect = lower value",0.711 (active)
same,normalized growth,"locus YHR079C, strain IRE1, stronger effect = lower value",0.837 (active)
same,normalized growth,"locus YHR142W, strain chs7, stronger effect = lower value",0.0764 (active)
same,normalized growth,"locus YJL092W, strain hpr5, stronger effect = lower value",0.0832 (active)
same,normalized growth,"locus YJL095W, strain BCK1 (second series), stronger effect = lower value",0.0582 (active)
same,normalized growth,"locus YJL095W, strain BCK1, stronger effect = lower value",0.648 (active)
same,normalized growth,"locus YJL115W, strain asf1, stronger effect = lower value",0.118 (active)
same,normalized growth,"locus YJL129C, strain trk1, stronger effect = lower value",0.0917 (active)
same,normalized growth,"locus YJL154C, strain vps35, stronger effect = lower value",0.0755 (active)
same,normalized growth,"locus YJL164C, strain tpk1, stronger effect = lower value",0.0629 (active)
same,normalized growth,"locus YJL166W, strain qcr8, stronger effect = lower value",0.0637 (active)
same,normalized growth,"locus YJL187C, strain SWE1, stronger effect = lower value",0.0638 (active)
same,normalized growth,"locus YJR066W, strain TOR1, stronger effect = lower value",0.819 (active)
same,normalized growth,"locus YKL160W, strain elf1, stronger effect = lower value",0.079 (active)
same,normalized growth,"locus YKR026C, strain gcn3, stronger effect = lower value",0.106 (active)
same,normalized growth,"locus YKR091W, strain srl3, stronger effect = lower value",0.0783 (active)
same,normalized growth,"locus YLL001W, strain dnm1, stronger effect = lower value",0.0676 (active)
same,normalized growth,"locus YLL026W, stronger effect = lower value",0.0624 (active)
same,normalized growth,"locus YLL041C, strain sdh2, stronger effect = lower value",0.0691 (active)
same,normalized growth,"locus YLR027C, strain aat2, stronger effect = lower value",0.0598 (active)
same,normalized growth,"locus YLR113W, strain HOG1, stronger effect = lower value",0.791 (active)
same,normalized growth,"locus YLR221C, strain rsa3, stronger effect = lower value",0.0691 (active)
same,normalized growth,"locus YLR258W, strain gsy2, stronger effect = lower value",0.0661 (active)
same,normalized growth,"locus YLR262C, strain YPT6 (second series), stronger effect = lower value",0.0861 (active)
same,normalized growth,"locus YLR320W, strain mms22, stronger effect = lower value",0.0789 (active)
same,normalized growth,"locus YLR342W, strain FKS1, stronger effect = lower value",0.0712 (active)
same,normalized growth,"locus YLR357W, strain rsc2, stronger effect = lower value",0.148 (active)
same,normalized growth,"locus YLR370C, strain arc18, stronger effect = lower value",0.0617 (active)
same,normalized growth,"locus YLR384C, strain iki3, stronger effect = lower value",0.078 (active)
same,normalized growth,"locus YML120C, strain ndi1, stronger effect = lower value",0.0751 (active)
same,normalized growth,"locus YMR058W, strain fet3, stronger effect = lower value",0.064 (active)
same,normalized growth,"locus YMR125W, strain sto1, stronger effect = lower value",0.0872 (active)
same,normalized growth,"locus YMR129W, stronger effect = lower value",0.0788 (active)
same,normalized growth,"locus YMR205C, strain PFK2, stronger effect = lower value",0.0858 (active)
same,normalized growth,"locus YMR231W, strain pep5, stronger effect = lower value",0.0638 (active)
same,normalized growth,"locus YNL071W, strain lat1, stronger effect = lower value",0.0628 (active)
same,normalized growth,"locus YNL183C, strain NPR1, stronger effect = lower value",0.85
same,normalized growth,"locus YNL209W, strain ssb2, stronger effect = lower value",0.0599 (active)
same,normalized growth,"locus YNL248C, strain rpa49, stronger effect = lower value",0.166 (active)
same,normalized growth,"locus YNL322C, strain KRE1 (second series), stronger effect = lower value",0.433 (active)
same,normalized growth,"locus YNR049C, strain mso1, stronger effect = lower value",0.0725 (active)
same,normalized growth,"locus YOR001W, strain rrp6, stronger effect = lower value",0.0831 (active)
same,normalized growth,"locus YOR070C, strain gyp1, stronger effect = lower value",0.0593 (active)
same,normalized growth,"locus YOR080W, strain dia2, stronger effect = lower value",0.0814 (active)
same,normalized growth,"locus YOR083W, strain WHI5, stronger effect = lower value",0.0673 (active)
same,normalized growth,"locus YOR106W, strain vam3, stronger effect = lower value",0.117 (active)
same,normalized growth,"locus YOR231W, strain MKK1, stronger effect = lower value",0.791 (active)
same,normalized growth,"locus YOR265W, strain rbl2, stronger effect = lower value",0.0684 (active)
same,normalized growth,"locus YOR270C, strain vph1, stronger effect = lower value",0.0918 (active)
same,normalized growth,"locus YOR290C, strain snf2, stronger effect = lower value",0.0929 (active)
same,normalized growth,"locus YPL051W, strain arl3, stronger effect = lower value",0.0673 (active)
same,normalized growth,"locus YPL078C, strain atp4, stronger effect = lower value",0.0865 (active)
same,normalized growth,"locus YPL106C, strain sse1, stronger effect = lower value",0.1 (active)
same,normalized growth,"locus YPL240C, strain hsp82, stronger effect = lower value",0.0664 (active)
same,normalized growth,"locus YPL256C, strain CLN2, stronger effect = lower value",0.835
